Source: PubChem BioAssay
Hits are enriched below; roughly 19% of the tested compounds scored in any of these assays.
TDP1 cell CPT – growth inhibition of DT40 Tdp1-/-;hTDP1 cells with camptothecin (screen for TDP1 inhibitors); Potency, µM (series often up to 46.2 µM), for inactives: top-dose activity change, negative = growth inhibition, actives largely listed as inhibitors; chicken DT40 Tdp1-/-;hTDP1 cells + 20 nM CPT, ATP luminescence, 48 h; AID 686979; actives 12% (n = 420,000); note: potency is the fitted concentration of half-maximal effect; nearly all actives have a fitted effect of over 55% in size
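Chicken DT40 Tdp1-/- cells stably complemented with human TDP1 were seeded at 400 cells/well in medium containing 20 nM camptothecin, exposed to pin-transferred compounds, and grown at 37 °C for at least 48 hr. Viability was read as ATP luminescence.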
Giardia killer – kills Giardia lamblia. activity change, % at 7.66 µM, hits read low. Giardia lamblia trophozoite viability. actives 0.15% (n = 340,000). AID 540267; in the data active = activity change below about -80%; inconclusive = between about -30% and that limit;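 note: parasites exposed to compound for two days anaerobically before the ATP read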
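ATP-content bioluminescence gauges trophozoite survival. Cells (100/well) receive compound and incubate anaerobically for 48 hrs at 37 deg C; detection reagent follows for 15-30 min at room temperature.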
IL-1B inflam inh – inflammasome signaling inhibition, IL-1 beta readout; actives 4.7% (n = 360,000); activity change, % at 57.5 µM; THP-1 LPS/ATP IL-1B secretion, AlphaLISA, 16 h; active compounds read low; AID 743279; in the data active = activity change below about -50%; inconclusive = mostly about -30% to -49%
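THP-1 cells pretreated 1 hr with compounds (up to 57.5 uM final), then stimulated with LPS (250 ng/mL final) plus ATP (1.25 mM final); secreted IL-1B measured by AlphaLISA after 16 hr, decreased signal indicating inhibition.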
ELG1 DNA repair – ELG1-dependent DNA repair inhibition; HEK293T ELG1-luciferase reporter, luminescence, 16 h; DNA damage induced by 5-fluorouridine; actives 2.3% (n = 330,000); Potency, µM (series often up to 46.1 µM), inactives show top-dose activity change, negative = inhibition, most hits filed as inhibitors; AID 504467; note: potency is the fitted concentration of half-maximal effect; nearly all actives have a fitted effect of over 55% in size
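5-Fluorouridine DNA damage + compound/DMSO, 2,000 cells/well, 16 h, 37 °C/5% CO2. ONE-Glo, 30 min RT, luminescence. Readout = decrease in reporter signal.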
DT40 TDP1 no CPT – qHTS for Inhibitors of human tyrosyl-DNA phosphodiesterase 1 (TDP1): qHTS in cells in absence of CPT | AID 686978, 2013 | Potency, µM (highest dose often 46.2 µM), without a hit: top-dose activity change, negative = growth inhibition, hits mostly inhibitors | actives 15% (n = 420,000) | DT40 Tdp1-/- hTDP1 cells, no CPT, ATP luminescence, 48 h; note: potency is the fitted concentration of half-maximal effect; nearly all actives have a fitted effect of over 55% in size
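Growth of hTDP1-complemented DT40 Tdp1-knockout cells is measured by ATP luminescence after at least 48 hr compound exposure at 37 °C, with DMSO substituting for the 20 nM CPT used in the parallel screen.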
TDP1 inh – TDP1 (human) enzyme inhibition; Q9NUW8; recombinant TDP1, AlphaScreen DNA substrate cleavage; Potency, µM (top dose mostly 130 µM), for the others: at the top dose activity change, negative = inhibition, most hits filed as inhibitors; actives 0.28% (n = 350,000); AID 485290; note: potency is the fitted concentration of half-maximal effect; nearly all actives have a fitted effect of over 40% in size
Target sequence (Q9NUW8 whole entry, looked up): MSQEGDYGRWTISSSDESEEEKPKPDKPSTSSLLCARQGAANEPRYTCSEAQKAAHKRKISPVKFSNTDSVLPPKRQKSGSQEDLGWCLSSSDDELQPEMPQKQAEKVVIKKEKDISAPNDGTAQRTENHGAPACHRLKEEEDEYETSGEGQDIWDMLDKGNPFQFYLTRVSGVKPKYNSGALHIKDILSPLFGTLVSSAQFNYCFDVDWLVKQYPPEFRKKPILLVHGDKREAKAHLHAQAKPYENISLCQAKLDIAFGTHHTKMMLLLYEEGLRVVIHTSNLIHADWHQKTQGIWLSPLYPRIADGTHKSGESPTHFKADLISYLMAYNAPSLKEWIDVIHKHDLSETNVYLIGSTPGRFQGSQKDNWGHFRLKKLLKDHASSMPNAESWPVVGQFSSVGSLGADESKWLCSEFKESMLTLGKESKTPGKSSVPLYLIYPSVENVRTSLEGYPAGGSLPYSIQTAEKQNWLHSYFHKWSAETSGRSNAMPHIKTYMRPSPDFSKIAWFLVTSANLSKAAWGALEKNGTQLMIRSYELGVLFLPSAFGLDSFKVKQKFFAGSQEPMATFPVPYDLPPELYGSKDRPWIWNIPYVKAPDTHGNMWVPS
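Compounds were preincubated with Tdp1 (1 nM final) for 15 min at room temperature before substrate (15 nM final) started a 5 min reaction; beads (10 ug/ml final) were then added for 10 min before AlphaScreen detection.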
The depositor's hits bear a star; ? = inconclusive; · = not tested or not shown; [ ] = dose if it differs, or a comment. Unless noted, calls come from the whole dose curve; as a rule, active = well fitted curve in the direction sought with a large enough effect; inconclusive = small, poorly fitted or top-dose-only effect, or another doubt; inactive = no such curve, though single readings can be large; an effect the other way counts as inactive or inconclusive. % is set by controls: 0 for no effect and ±100 for the full control effect.

SMILES	TDP1 cell CPT	Giardia killer	IL-1B inflam inh	ELG1 DNA repair	DT40 TDP1 no CPT	TDP1 inh
NC(=O)C1CCN(CC(=O)Nc2nc(-c3ccccc3)cs2)CC1	1%	39	5	17%	7%	·
Cc1cc(C(=O)COC(=O)c2nccnc2N)c(C)n1C	0%	-11	-5	?	-2%	0%
Cc1ccc(N2C(=O)C(CC(=O)Nc3cccc(F)c3)N(CCc3ccccc3F)C2=O)cc1 (stereo unspecified)	16µM*	·	·	·	21µM*	1%
COc1c2ccoc2cc2oc(=O)ccc12	-2%	5	-9	10%	-14%	-18%
CC1=CC(=O)OC1Cc1ccc2ccccc2n1 (stereo unspecified)	-5%[9.04 µM]	·	·	·	?	-4%
O=C(N/N=C/c1ccc(-c2cccc([N+](=O)[O-])c2)o1)[C@H]1C[C@@H]1c1ccccc1	29µM*	-14	-20	?	16µM*	0%
CCOc1ccccc1C(=O)NCC(=O)N1CCN(Cc2ccc3c(c2)OCO3)CC1	29µM*	4	-80*	?	?	0%
O=c1c2cc(Br)ccc2nc(-c2cccc(C(F)(F)F)c2)n1O	18µM*	13	73	?	10µM*	9%
CC[N+](CC)(CC)CCOc1ccc(/C=C\c2ccccc2)cc1	2.7µM*	·	·	·	2.1µM*	10%[56.1 µM]
CC(=O)Nc1cccc(NC(=O)CSc2ccc(-c3sc(-c4ccccc4)nc3C)nn2)c1	9.2µM*	·	·	·	5.8µM*	8%
COc1ccc(Cn2c(=O)n(Cc3ccco3)c(=O)c3oc4ccccc4c32)cc1	?	·	·	·	23µM*	5%
CCOC(=O)c1nc(C)n(-c2cc(OC)c(Cl)cc2Cl)n1	9%	8	-92*	8%	-5%	-3%
CC(C)(C)Cc1c(-c2ccc(C#N)cc2)nc2ccc(Cl)cn12	?	·	-18	·	16µM*	·
CC(C)C[C@H](NC(=O)[C@H](CCc1ccccc1)NC(=O)CN1CCOCC1)C(=O)N[C@@H](Cc1ccccc1)C(=O)N[C@@H](CC(C)C)C(=O)[C@@]1(C)CO1	0.0067µM*	·	·	·	0.0042µM*	·
O=C(O)C(Cc1c[nH]c2ccccc12)NS(=O)(=O)c1ccc(Cl)c(C(F)(F)F)c1 (stereo unspecified)	0%	2	22	3%	0%	·
COCCCn1c(=O)c2ccccc2n(Cc2cc(C(=O)OC)ccc2OC)c1=O	-24%	1	0	?	-22%	3%
CC1(C)CC(=O)c2sc(NC(=O)c3cccs3)nc2C1	?	-96*	1	?	?	0%
Cc1ccc(N(Cc2ccco2)C(=O)c2ccc(N3CCCCC3)c([N+](=O)[O-])c2)cc1	21µM*	11	-22	-13%	5.8µM*	11%
O=C(O)c1cc([N+](=O)[O-])cc2c1nnn2O	?	8	-10	-7%	-28%	0%
COc1ccccc1NC(=O)Nc1ccc(Cc2ccncc2)cc1	8%	-13	-87*	?	-3%	5%
CCCNC(=O)CCCN1C(=O)CCn2nc(-c3cccn3C)cc21	6%	·	·	·	10%	10%
Cc1ccc(-c2noc(CSc3nnnn3C3CCCCC3)n2)cc1	21µM*	6	9	-3%	?	-3%
CCOc1ccc(C(=O)Nc2cccc(-c3nc4cc(Cl)cc(Cl)c4o3)c2)cc1	-21%	·	·	·	-12%	0%[2.28 µM]
COc1cccc(-c2c(C(=O)N/N=C(\C)c3cccs3)nnn2-c2nonc2N)c1	16µM*	3	1	-9%	?	9%
COC(=O)N1CCC[C@@]2(CCN(C(=O)Nc3ccc(OC)cc3)C2)C1	11%	·	·	·	12%	·
SMILES	TDP1 cell CPT	Giardia killer	IL-1B inflam inh	ELG1 DNA repair	DT40 TDP1 no CPT	TDP1 inh
Cc1nn(-c2ccc(F)cc2)c(Cl)c1/C=C1\C(=O)Nc2ccccc21	6.5µM*	14	0	?	8.2µM*	-3%
COc1cc(S(=O)(=O)N2CCN(Cc3ccc4c(c3)OCO4)CC2)c(C)cc1C	15µM*	-24	-20	-8%	?	5%
Cc1ccccc1-c1nc(CN2CCC(C(=O)NCCc3ccccc3)CC2)c(C)o1	15µM*	·	·	·	21µM*	3%
CCOc1ccccc1NC(=O)CN1C(=O)C(=O)c2ccccc21	5.8µM*	·	·	·	4.1µM*	1%
C/C(=C\c1cccc(Br)c1)C(=O)c1c(C)cc(C)[nH]c1=O	-27%	-12	-71*	?	-17%	·
COc1cc(/C=N/NC(=S)Nc2cccc(S(=O)(=O)N(C)C)c2)cc(OC)c1O	-15%	8	-14	21µM*	?	7%
CCn1c(=O)n(-c2ccc(F)cc2)c(=O)c2sc3ccccc3c21	1%	·	·	·	-3%	4%
CCCCNC(=O)[C@@H]1CSC2c3ccccc3C(=O)N21 (stereo partly specified)	-12%	-14	-3	3%	-9%	·
Cc1cc(Cl)ccc1NC(=O)c1cccc(NC(=O)N2CCSc3ncccc32)c1	?	·	·	·	16µM*	6%
NC(CCc1ccccc1)c1csc(Nc2ccc(C(=O)NCCCO)cn2)n1 (stereo unspecified)	-29%	·	-20	·	-22%	·
COC(=O)C1=CN(c2ccc(Oc3ccccc3)cc2)C(N)=C(C#N)C1c1ccccc1 (stereo unspecified)	?	·	-1	·	15µM*	·
CCN(CC)c1ccc(S(=O)(=O)N2CCCCC2)cc1NC(=O)CN1C(=O)NC2(CCCC2)C1=O	-26%	-2	?	-13%	?	-11%
O=C(COC(=O)c1n[nH]c2ccccc12)NCCc1ccccc1	-6%	-15	38	1%	?	0%
CCCCn1nc(C(=O)Nc2cc(C(F)(F)F)ccc2N2CCOCC2)ccc1=O	23µM*	7	-26	?	3.7µM*	4%
CC1=CC2C(C)(C)CC(=O)C[C@]2(C)CC1COc1ccc2c(c1)CC(=O)C=C2 (stereo partly specified)	-10%[9.04 µM]	·	·	·	-5%[9.04 µM]	6%
Cc1cc(C)cc(NS(=O)(=O)c2ccc3c(c2)c(=O)n(C)c(=O)n3C)c1	1.8µM*	7	-67*	?	2.1µM*	5%
O=C(Nc1ccc(F)cc1F)NC1CCN(Cc2c(F)cccc2Cl)CC1	?	2	·	?	21µM*	-2%
CC(OC(=O)c1ccc([N+](=O)[O-])s1)C(=O)NC1CCCCC1C (stereo unspecified)	23µM*	-86*	11	7%	?	0%
NS(=O)(=O)c1ccc(Nc2ccc([N+](=O)[O-])c3nonc23)cc1	-24%	-16	36	-15%	-17%	9%
CCC(Sc1nnc2c(n1)[nH]c1ccccc12)C(=O)Nc1ccccc1OC (stereo unspecified)	?	·	·	·	21µM*	·
Cn1nccc1C(=O)NCC1CCC2(CCN(Cc3cccc4ncccc34)CC2)O1 (stereo unspecified)	-1%	·	·	·	-22%	·
